Reference: PubChem BioAssay (NCI)
This is part of a sample that, as a whole, favours compounds with a hit. Of some 83,000 tested, about 20% had one in any assay.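 How to read the values: 0–100, growth inhibition (40 = 60% inhibited); 0, no net growth; -100 to 0, cell death (-40 = 40% of starting cells died; -100 = all dead).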 Unmarked numbers belong to inactive results. Activity calls are given as the source filed them. Rule for the calls: active = growth percent below 10; inactive = the rest.

Legend:
Test in all cases: NCI-60 one-dose screen, 48 h (100 = growth as untreated, 0 = no growth, -100 = all killed)
Conditions in all cases: 10 µM unless noted
SR leukemia = system: SR leukemia
RPMI-8226 leukemia = system: RPMI-8226 leukemia
OVCAR-8 ovarian = system: OVCAR-8 ovarian
OVCAR-5 ovarian = system: OVCAR-5 ovarian
OVCAR-4 ovarian = system: OVCAR-4 ovarian
SK-OV-3 ovarian = system: SK-OV-3 ovarian
IGROV1 ovarian = system: IGROV1 ovarian
OVCAR-3 ovarian = system: OVCAR-3 ovarian
HS 578T breast = system: HS 578T breast
NCI/ADR-RES ovarian = system: NCI/ADR-RES ovarian
T-47D breast = system: T-47D breast
BT-549 breast = system: BT-549 breast
MDA-MB-435 melanoma = system: MDA-MB-435 melanoma
SW-620 colon = system: SW-620 colon
MCF7 breast = system: MCF7 breast
HCT-116 colon = system: HCT-116 colon
HCC-2998 colon = system: HCC-2998 colon
KM12 colon = system: KM12 colon
MDA-MB-468 breast = system: MDA-MB-468 breast

| Compound | growth (SR leukemia) | growth (RPMI-8226 leukemia) | growth (OVCAR-8 ovarian) | growth (OVCAR-5 ovarian) | growth (OVCAR-4 ovarian) | growth (SK-OV-3 ovarian) | growth (IGROV1 ovarian) | growth (OVCAR-3 ovarian) | growth (HS 578T breast) | growth (NCI/ADR-RES ovarian) | growth (T-47D breast) | growth (BT-549 breast) | growth (MDA-MB-435 melanoma) | growth (SW-620 colon) | growth (MCF7 breast) | growth (HCT-116 colon) | growth (HCC-2998 colon) | growth (KM12 colon) | growth (MDA-MB-468 breast) |
| --- | --- | --- | --- | --- | --- | --- | --- | --- | --- | --- | --- | --- | --- | --- | --- | --- | --- | --- | --- |
| COc1cc2oc(-c3cccc(C(=O)Nc4ccc(Cl)cc4)c3)cc(=O)c2c(OCC(=O)N[C@@H](Cc2ccccc2)C(=O)O)c1OC | 104% | 101% | 106% | 101% | 104% | 138% | 98% | 117% | 108% | 104% | 109% | 125% | 101% | 99.2% | 93.2% | 109% | 121% | 105% | 112% |
| O=C(NN1C(=O)/C(=C/C=C/c2ccc([N+](=O)[O-])o2)SC1=S)c1ccc(Cl)cc1 | 4.16% (active) | -23.8% (active) | -78.2% (active) | -97.7% (active) | -98.9% (active) | -99.6% (active) | -92.9% (active) | -98% (active) | -18.4% (active) | -42.6% (active) | -91.2% (active) | -91.1% (active) | -86.2% (active) | -80.9% (active) | -60% (active) | -76.1% (active) | -96.2% (active) | -93% (active) | -85.9% (active) |
| CCC(C)(C)c1ccc(OCCCCCCN2CCN(c3ccncc3)CC2)cc1 | -27.5% (active) | -44.5% (active) | 54% | 65.7% | 47.7% | 38.5% | 49.8% | 38% | -7.9% (active) | 19% | -44.4% (active) | -44.2% (active) | -0.134% (active) | -62% (active) | -58.1% (active) | -69.3% (active) | -74.1% (active) | 7.93% (active) | -81.5% (active) |
| CCCS(=O)(=O)N1CCCC(C(=O)Nc2nc3ccc(NC(=O)c4ccc(F)c(OC)c4F)cc3s2)C1 (centres undefined) | 16.2% | 12.4% | 26.6% | 86% | 32.3% | 61.1% | 63.3% | 48.9% | 29.4% | 19.9% | -0.579% (active) | -11.9% (active) | 36.4% | 81.6% | 13.1% | 31.1% | 72.5% | 41.3% | 18.5% |
| Cc1ccc(C2=NN(c3nc(-c4cc5ccccc5oc4=O)cs3)C(c3ccc(C)cc3)C2)cc1 (centres undefined) | 102% | 98.6% | 106% | 126% | 99.1% | 80.3% | 104% | 109% | 101% | 101% | 91.8% | 120% | 107% | 105% | 63.4% | 110% | 118% | 106% | 78.2% |
| COc1cc2oc(-c3cccc(C(=O)Nc4cccc([N+](=O)[O-])c4)c3)cc(=O)c2c(OC)c1OC | 55% | 68.9% | 5.89% (active) | 83.5% | -6.32% (active) | -9.46% (active) | 22.1% | 26.7% | -5.03% (active) | -18.2% (active) | 26.8% | -15.9% (active) | 39.4% | 83.1% | 25.1% | 25.2% | 32.6% | 47.9% | 33% |
| Cc1ccc(NCC(=O)Cn2cc(COc3ccc(C=Nc4cnc5ccccc5c4)cc3)nn2)cc1 | 103% | 110% | 103% | 107% | 113% | 98.4% | 112% | 139% | 106% | 113% | 105% | 115% | 113% | 113% | 102% | 110% | 101% | 105% | 100% |
| CC(C)Sc1nc(NCCc2c[nH]c3ccccc23)c(C#N)c(-c2ccccc2)n1 | -17.2% (active) | 7.27% (active) | 38% | 68.7% | 53.6% | 70.2% | 87.8% | 44.4% | 8.79% (active) | 15.1% | -9.65% (active) | 55.1% | 48.1% | -11.6% (active) | -22.5% (active) | 0.232% (active) | 4.86% (active) | 6.51% (active) | -4.09% (active) |
| CC1CN(c2oc(-c3ccc([N+](=O)[O-])cc3)nc2C#N)CC(C)O1 (centres undefined) | 83.3% | 101% | 103% | 107% | 102% | 110% | 103% | 110% | 94.4% | 95.4% | 97.4% | 107% | 100% | 102% | 88.4% | 108% | 101% | 103% | 125% |
| COc1ccc(N2N=C(c3ccc4c(c3)OCO4)CC2c2cccc(NC(=O)CCCNS(=O)(=O)c3ccc(F)cc3)c2)cc1 (centres undefined) | 18.3% | 39.4% | 78.8% | 99.2% | 57.5% | 83.5% | 90.7% | 81.3% | 67.2% | 84.5% | 53% | 97.3% | 63.2% | 86.2% | 42.2% | 49.9% | 60.1% | 41.3% | 35.5% |
| Clc1ccc(-c2ccc(OCCCN3CCN(c4ccncc4)CC3)cc2)cc1 | -21.2% (active) | -9.75% (active) | 86.3% | 96.5% | 64.7% | 58% | 93.7% | 67.4% | 82.5% | 49.7% | 15.6% | 75.4% | 33.5% | -8.83% (active) | -1.15% (active) | -28.8% (active) | 21.2% | 61.4% | -9.68% (active) |
| O=C(COc1ccc(NC(=O)Nc2ccc(Cl)c(Cl)c2)cc1)N=Nc1c(O)[nH]c2ccc([N+](=O)[O-])cc12 | 25.5% | 55.4% | 78.1% | 74.4% | 75.2% | 95.2% | 74.4% | 56.8% | 57.4% | 100% | 66% | 50% | 59.5% | 15.9% | 30.6% | 11.3% | 82.6% | 42.2% | 32.6% |
| COc1ccc2[nH]c(O)c(N=NC(=O)Cn3c(-c4ccccc4)nc4cc(C)ccc43)c2c1 | 1.82% (active) | 10.7% | 1.93% (active) | 62.8% | 45.3% | 89.9% | 51.9% | 37.3% | 25.6% | -5.85% (active) | 30.3% | -61.7% (active) | 43.7% | 47.2% | 33% | -72.7% (active) | 18.9% | 47.3% | 34.4% |
| Cc1ccc(NC(=O)[C@]23CCC(C)(C)CC2C2=CCC4[C@@]5(C)C[C@@H](O)[C@H](O)[C@@](C)(CO)C5CC[C@@]4(C)[C@]2(C)CC3)cc1 (some centres undefined) | -11.8% (active) | -29.1% (active) | 44.9% | 6.37% (active) | 38.7% | 28.4% | 54.3% | 41.2% | 32.4% | 31.4% | 10.4% | 0.29% (active) | 26.2% | 40.1% | 4.26% (active) | 6.55% (active) | -6.83% (active) | -22.3% (active) | 0.813% (active) |
| CN(C)c1nc(NCCNS(=O)(=O)c2ccc(C(=O)/C=C/c3ccc(F)cc3)cc2)nc(Nc2ccc(F)cc2)n1 | -34.5% (active) | -15.4% (active) | -96.2% (active) | -97.4% (active) | -82% (active) | -0.953% (active) | -84.6% (active) | -97.4% (active) | -11.3% (active) | -91.6% (active) | -42.1% (active) | -88.7% (active) | -92.6% (active) | -95.3% (active) | -82.8% (active) | -86.8% (active) | -95.9% (active) | -93.6% (active) | -82.8% (active) |
| COc1cc2oc(-c3cccc(C(=O)Nc4ccc(Cl)cc4)c3)cc(=O)c2c(OCCNC(=O)[C@H](CO)NC(=O)OC(C)(C)C)c1OC | 2.89% (active) | -39.9% (active) | 18.3% | 32% | 36.4% | 93.3% | 25.3% | 17.2% | 26.5% | 64.8% | 29% | -52.3% (active) | 3.55% (active) | 33.7% | 6.34% (active) | 7.19% (active) | -7.27% (active) | 17.3% | -4.81% (active) |
